This is an account of results in PubChem BioAssay (NCATS).

Results filed as inconclusive are left out. The source made the active and inactive calls. Calls follow the shape of the dose curve; as a rule, active = well fitted cell-killing curve with a large enough effect; inconclusive = small, poorly fitted or top-dose-only effect, or effect the other way; inactive = no such curve, though single readings can be large or run the other way. Starred links: 1 amine or outer side, 2 acyl side, 3 side chain; linkers in the order of their positions; H or OH if unused. Positions of bridges follow the written chain, without caps; N, C: chain ends. Non-standard residues stand in square brackets, D forms with d. Residues, ends and D or L forms follow the SMILES beside them. Chains are numbered I, II in the order given. Actinocin(9to1) = Cc1c2oc3c(C)ccc(C(=O)[*:1])c3nc-2c(C(=O)[*:2])c(N)c1=O; NMeV = CN[CH](C(=O)O)C(C)C; Sar = CNCC(=O)O
Potency is read from the fitted curve at half-maximal effect.

This experiment is described as follows: Quantitative High-Throughput drug screen in 47 multiple myeloma cell lines against the NCATS MIPE library collection: MM1R_ATCC cell viability assay (AID 1918981). Also: nearly all actives have a fitted effect of over 35% in size. The note with it: MM1R multiple myeloma cells, CellTiter-Glo viability, 48 h; series mostly up to 45.8 µM; viability (% of control): at the top concentration. From the text:
PI: Beverly A. Mock Ph.D.
Laboratory of Cancer Biology and Genetics,
Center for Cancer Research, National Cancer Institute,
National Institute of Health, Bethesda, Maryland
Drug resistance and disease progression are common in multiple myeloma (MM) patients, underscoring the need for new therapeutic combinations. […] We hypothesized that effective combinations would reduce MYC expression and enhance p16 activity. […] These preclinical data identify potentially useful drug combinations for evaluation in drug-resistant MM and reveal potential mechanisms of combined drug sensitivity.
Described herein is the primary MIPE qHTS used to cherrypick compounds. Validated compounds were then further tested for potential synergistic activiy.
[1] Peat TJ, Gaikwad SM, Dubois W, Gyabaah-Kessie N, Zhang S, Gorjifard S, Phyo Z, Andres M, Hughitt VK, Simpson RM, Miller MA, Girvin AT, Taylor A, Williams D, D'Antonio N, Zhang Y, Rajagopalan A, Flietner E, Wilson K, Zhang X, Shinn P, Klumpp-Thomas C, McKnight C, Itkin Z, Chen L, Kazandijian D, Zhang J, Michalowski AM, Simmons JK, Keats J, Thomas CJ, Mock BA. Drug combinations identified by high-throughput screening promote cell cycle transition and upregulate Smad pathways in myeloma. Cancer Lett. 2023 Aug 1;568:216284. doi: 10.1016/j.canlet.2023.216284. Epub 2023 Jun 24. PMID: 37356470; PMCID: PMC10408729.
SEQUENCE No. (e.g., 1, 2, 3, etc.); […] (e.g., Cells, Incubation, Reagent, etc.); VALUE and DESCRIPTION.
1; Cells; 5 uL; white, solid bottom 1536-well Greiner assay plate.
2; Compounds; 23 nL; Kalypsis pin tool (Wako USA) equipped with a 1536-well pin head to transfer to the assay plates.
3; Incubation; 48 hours; 37C incubation.
4; Reagent;5uL; CellTiter Glo (Promega).
5; Detector; 425V; Luminescence; Viewlux PerkinElmer.
NOTES (numbers refer to Sequence numbers above)
1. The cell-based screening methods employed in this study were like those previously published. Briefly, the corresponding myeloma cell lines were screened in 1,536-well plates with 500 cells, 5-uL per well for inhibition of cell viability (assessed by measuring ATP levels with CellTiterGlo).
2. NCATS MIPE 4.0 library of approved and investigational drugs were added using the Kalypsis pin tool. Wells treated with DMSO only for 100% viability and media only for 0% viability were used as controls.
3. The assay plates were covered and incubated for 48 hours in a 37C, 5% CO2 incubator with controlled humidity.
4. After 48 hours, CellTilter-GloTM luminescent substrate mix (Promega) reagent was added to the assay plate and plates we incubated for 5 min at room temperature.
5. Signal was measured as median relative luminescence units on a ViewLux (PerkinElmer) multiplate reader.
[1] Heske CM, Davis MI, Baumgart JT, Wilson K, Gormally MV, Chen L, Zhang X, Ceribelli M, Duveau DY, Guha R, Ferrer M, Arnaldez FI, Ji J, Tran HL, Zhang Y, Mendoza A, Helman LJ, Thomas CJ. Matrix Screen Identifies Synergistic Combination of PARP Inhibitors and Nicotinamide Phosphoribosyltransferase (NAMPT) Inhibitors in Ewing Sarcoma. Clin Cancer Res. 2017 Dec 1;23(23):7301-7311. doi: 10.1158/1078-0432.CCR-17-1121. Epub 2017 Sep 12. PMID: 28899971; PMCID: PMC6636827.
For `COc1cc(OC)cc(-c2ccc3ncc4ccc(=O)n(-c5ccc(N6CCNCC6)c(C(F)(F)F)c5)c4c3c2)c1`, the Potency was 4690 nM (active).
For `CC(=O)[C@]1(O)Cc2c(O)c3c(c(O)c2[C@@H](O[C@H]2C[C@H](N)[C@@H](O)[C@H](C)O2)C1)C(=O)c1ccccc1C3=O`, the Potency is 52.6 nM (active).
On the same count and under the same terms, the same measure for `COC1=C2C[C@@H](C)C[C@H](OC)[C@@H](O)[C@@H](C)C=C(C)[C@H](OC(N)=O)[C@@H](OC)C=CC=C(C)C(=O)NC(=CC1=O)C2=O`: 37.2 nM (active); for `COc1cc(C(C)C)c(Oc2cnc(NC(CO)CO)nc2N)cc1I`: 2640 nM (active).
As to `NC[C@H]1O[C@H](O[C@H]2[C@@H](O)[C@@H](O[C@H]3O[C@H](CO)[C@@H](O)[C@H](N)[C@@H]3O)[C@H](N)C[C@@H]2N)[C@H](N)C[C@H]1O`, the “viability (% of control)” value is 113% (inactive).
In the case of `CC(=O)SCC(Cc1ccccc1)C(=O)NCC(=O)OCc1ccccc1` (stereo not given), the Potency was 3720 nM (active).
On the same count and under the same terms, the same measure for `CN1C(C(=O)Nc2ccccn2)=C(O)c2sc(Cl)cc2S1(=O)=O`: 18700 nM (active).
In the case of `C[C@H]1O[C@H](O[C@H]2[C@H](O)[C@@H](O)[C@@H](O[C@H]3[C@H](O)[C@@H](O)C(O)O[C@H]3CO)O[C@H]2CO)[C@H](O)[C@@H](O)[C@H]1N[C@H]1C=C(CO)[C@@H](O)[C@H](O)[C@@H]1O` (stereo not given in full), the “viability (% of control)” value is 131% (inactive).
In the case of `COc1ccc2c(c1OC)C(=O)OC2[C@H]1c2c(cc3c(c2OC)OCO3)CCN1C` (stereo not given in full), the Potency is 418 nM (active).
Still for that read-out and setting: the same measure for `Oc1cc(-c2nc(-c3ccccc3)[nH]c2-c2ccncc2)ccc1Cl`: 14800 nM (active).
For `COC(=O)[C@H](CCCN=C(N)N)NS(=O)(=O)c1ccc(C)cc1`, the “viability (% of control)” value is 125% (inactive).
For the compound `CCOC(=O)C1=C(C)NC(=S)NC1c1cccc(O)c1` (stereo not given), the Potency is 29.6 nM (active).
As for `COc1cccc2c1C(=O)c1c(O)c3c(c(O)c1C2=O)C[C@@](O)(C(=O)CO)C[C@H]3O[C@H]1C[C@H](N)[C@H](O)[C@H](C)O1`, the Potency is 20.9 nM (active).
With `CC(C)N1[N]C(=C2C=c3cc(O)ccc3=N2)c2c(N)ncnc21`, the Potency is 418 nM (active).
The same measure, in the same setting: the value for `Cc1[nH]c(C=C2C(=O)Nc3ccccc32)c(C)c1CCC(=O)O` was 526 nM (active).
Same read-out and setting: the value for `CCC(C(=O)O)C1CCC(C)C(C(C)C(O)C(C)C(=O)C(CC)C2OC3(C=CC(O)[C@@]4(CC[C@](C)(C5CC[C@@](O)(CC)C(C)O5)O4)O3)C(C)CC2C)O1` (stereo not given in full) was 3720 nM (active).
Regarding `CC(C)C[C@H](NC(=O)CNC(=O)c1cc(Cl)ccc1Cl)B1OC(=O)CC(CC(=O)O)(C(=O)O)O1` (stereo not given in full), the Potency is 29.6 nM (active).
On to `CCC[C@H]1C[C@H](C(=O)N[C@@H]([C@@H]2O[C@@H](SC)[C@@H](O)[C@@H](O)[C@@H]2O)[C@H](C)Cl)N(C)C1`, for which the “viability (% of control)” value is 128% (inactive).
On to `CCCCCCCCCCCCc1ccc(S(=O)(=O)Nc2nncs2)cc1`, for which the Potency is 18700 nM (active).
Take `Cn1cnc(=N)c2[nH]cnc21`: the Potency was 93.5 nM (active).
As for `Cc1coc2c1C(=O)C(=O)c1c-2ccc2c(C)cccc12`, the Potency is 20900 nM (active).
The same measure, in the same setting: the value for `Cc1cnc(NC(=O)Nc2cc(Br)c(C)cc2OC[C@@H]2CNCCO2)cn1` was 743 nM (active).
For `CC(=O)O[C@H]1C[C@@H]2CC[C@H]3[C@H]4C[C@H]([N+]5(C)CCCCC5)[C@@H](OC(C)=O)[C@@]4(C)CC[C@@H]3[C@@]2(C)C[C@H]1[N+]1(C)CCCCC1`, the “viability (% of control)” value is 111% (inactive).
In the case of `c1ccc(CNc2nc(NCc3ccccc3)c3ccccc3n2)cc1`, the Potency was 26400 nM (active).
With `Cc1cc(C(=O)NOCCO)c(Nc2ccc(I)cc2F)n(C)c1=O`, the “viability (% of control)” value is 105% (inactive).
Consider `O=C(Nc1ccc(Oc2ccnc3[nH]ccc23)c(F)c1)c1cccn(-c2ccc(F)cc2)c1=O`, for which the Potency was 10500 nM (active).
Turning to `CO[C@@H]1[C@@H](O)[C@H](O)[C@@H](n2c3c(Cl)cccc3c3c4c(c5c6cccc(Cl)c6[nH]c5c32)C(=O)NC4=O)O[C@@H]1CO`, the Potency is 526 nM (active).
As for `CC(C)N(CC[C@H](c1ccccc1)c1cc(CO)ccc1O)C(C)C`, the “viability (% of control)” value was 116% (inactive).
Turning to `Cc1cncc2cccc(S(=O)(=O)N3CCCN(C(=O)CN)C[C@@H]3C)c12`, the “viability (% of control)” value is 127% (inactive).
`C[N+]1(C)[C@@H]2C[C@@H](OC(=O)C(O)(c3cccs3)c3cccs3)C[C@H]1[C@@H]1O[C@@H]12`: the “viability (% of control)” value was 129% (inactive).
Same read-out and setting: the same measure for `COc1cc(C)c(C=CC(C)=CC=CC(C)=CC(=O)O)c(C)c1C`: 90.1% (inactive).
Consider `O=c1c(O)c(-c2ccc(O)c(O)c2)oc2cc(O)ccc12`, for which the Potency was 23500 nM (active).
For the compound `C[C@@H](NCc1cc2ccccc2[nH]1)c1cccc2ccccc12`, the “viability (% of control)” value is 130% (inactive).
On the same count and under the same terms, the value for `COc1cc(OC)c(NC(=O)Nc2cc(C)on2)cc1Cl` was 132% (inactive).
Regarding `C[C@@H](Oc1ccc2[nH]nc(C=Cc3cnn(CCO)c3)c2c1)c1c(Cl)cncc1Cl`, the Potency is 2640 nM (active).
On the same count and under the same terms, the same measure for `CCOC(=O)N1CCN([N+]([O-])=NOc2ccc([N+](=O)[O-])cc2[N+](=O)[O-])CC1`: 1180 nM (active).
For the compound `OCC(O)C(O)C(O)CO` (stereo not given), the “viability (% of control)” value was 93.8% (inactive).
In the case of `Nc1nc(=O)n([C@H]2C[C@H](O)[C@@H](CO)O2)cc1F`, the “viability (% of control)” value was 125% (inactive).
The same measure, in the same setting: the same measure for `CC(C)(C)[C@H](NC(=O)c1ccc(N)c(Cl)c1)C(=O)N1CCC[C@@H]1C(=O)N[C@H](C#N)CC(=O)O`: 128% [at 3.51 µM] (inactive).
Take `Cc1c2oc3c(C)ccc(C(=O)NC4C(=O)NC(C(C)C)C(=O)N5CCCC5C(=O)N(C)CC(=O)N(C)C(C(C)C)C(=O)OC4C)c3nc-2c(C(=O)NC2C(=O)NC(C(C)C)C(=O)N3CCCC3C(=O)N(C)CC(=O)N(C)C(C(C)C)C(=O)OC2C)c(N)c1=O` (stereo not given) (I: TVP[Sar][NMeV] / II: TVP[Sar][NMeV]; ester I:1-I:C, II:1-II:C; linker I:N-II:N via Actinocin(9to1); configuration not given here): the “viability (% of control)” value is 0.441% (inactive).
